# Numbering of substitutions follows the chain as printed; changes in the protein carry UniProt numbers. Over roughly 16,000 sequences, “ka relative to ugcaugu” has its median near 0.096; the highest 2% begin near 0.35. This excerpt belongs to a sample that is enriched for the highest values.
# B1: UUCCUUC (DNA:RNA)
# RNA: GGGAGACCGGAAUUCAGAUUGUCCUUCCUUCUUAAAUCCCGUCGUAGCCACCA
# DNA 1: CAATCTGAATTCCGGTCTCCC
# DNA 2: TGGTGGCTACGACGGGATT
# B2: GGUAUGC (DNA:RNA)
# RNA: B1 RNA with U25G, U26G, C27U, C28A, U30G
# DNA 1: CAATCTGAATTCCGGTCTCCC
# DNA 2: TGGTGGCTACGACGGGATT
# B3: CGUAUGC (DNA:RNA)
# RNA: B1 RNA with U25C, U26G, C27U, C28A, U30G
# DNA 1: CAATCTGAATTCCGGTCTCCC
# DNA 2: TGGTGGCTACGACGGGATT
# B4: GGAUGCU (DNA:RNA)
# RNA: GGGAGACCGGAAUUCAGAUUGUCCGGAUGCUUUAAAUCCCGUCGUAGCCACCA
# DNA 1: CAATCTGAATTCCGGTCTCCC
# DNA 2: TGGTGGCTACGACGGGATT
# B5: GUAUGCU (DNA:RNA)
# RNA: B4 RNA with G26U
# DNA 1: CAATCTGAATTCCGGTCTCCC
# DNA 2: TGGTGGCTACGACGGGATT
# B6: GUUAUGC (DNA:RNA)
# RNA: B1 RNA with U25G, C27U, C28A, U30G
# DNA 1: CAATCTGAATTCCGGTCTCCC
# DNA 2: TGGTGGCTACGACGGGATT
# B7: UUAUGCU (DNA:RNA)
# RNA: B4 RNA with G25U, G26U
# DNA 1: CAATCTGAATTCCGGTCTCCC
# DNA 2: TGGTGGCTACGACGGGATT
# B8: GAGCUUG (DNA:RNA)
# RNA: B1 RNA with U25G, U26A, C27G, C31G
# DNA 1: CAATCTGAATTCCGGTCTCCC
# DNA 2: TGGTGGCTACGACGGGATT
# B9: UGUGGCA (DNA:RNA)
# RNA: B4 RNA with G25U, A27U, U28G, U31A
# DNA 1: CAATCTGAATTCCGGTCTCCC
# DNA 2: TGGTGGCTACGACGGGATT
# B10: CUAUUUC (DNA:RNA)
# RNA: B1 RNA with U25C, C27A, C28U
# DNA 1: CAATCTGAATTCCGGTCTCCC
# DNA 2: TGGTGGCTACGACGGGATT
# B11: AGUCAAC (DNA:RNA)
# RNA: B1 RNA with U25A, U26G, C27U, U29A, U30A
# DNA 1: CAATCTGAATTCCGGTCTCCC
# DNA 2: TGGTGGCTACGACGGGATT
# B12: AAUGCAG (DNA:RNA)
# RNA: GGGAGACCGGAAUUCAGAUUGUCCAAUGCAGUUAAAUCCCGUCGUAGCCACCA
# DNA 1: CAATCTGAATTCCGGTCTCCC
# DNA 2: TGGTGGCTACGACGGGATT
# B13: GUGCAUC (DNA:RNA)
# RNA: B1 RNA with U25G, C27G, U29A
# DNA 1: CAATCTGAATTCCGGTCTCCC
# DNA 2: TGGTGGCTACGACGGGATT
# B14: UUGCAUA (DNA:RNA)
# RNA: B1 RNA with C27G, U29A, C31A
# DNA 1: CAATCTGAATTCCGGTCTCCC
# DNA 2: TGGTGGCTACGACGGGATT
# B15: UUGCGUC (DNA:RNA)
# RNA: B1 RNA with C27G, U29G
# DNA 1: CAATCTGAATTCCGGTCTCCC
# DNA 2: TGGTGGCTACGACGGGATT
# B16: UUGCAUC (DNA:RNA)
# RNA: B1 RNA with C27G, U29A
# DNA 1: CAATCTGAATTCCGGTCTCCC
# DNA 2: TGGTGGCTACGACGGGATT
# B17: GUGCAUG (DNA:RNA)
# RNA: B1 RNA with U25G, C27G, U29A, C31G
# DNA 1: CAATCTGAATTCCGGTCTCCC
# DNA 2: TGGTGGCTACGACGGGATT
# B18: GUGCAGA (DNA:RNA)
# RNA: B1 RNA with U25G, C27G, U29A, U30G, C31A
# DNA 1: CAATCTGAATTCCGGTCTCCC
# DNA 2: TGGTGGCTACGACGGGATT
# B19: GUGCAUA (DNA:RNA)
# RNA: B1 RNA with U25G, C27G, U29A, C31A
# DNA 1: CAATCTGAATTCCGGTCTCCC
# DNA 2: TGGTGGCTACGACGGGATT
# B20: UUGCAUG (DNA:RNA)
# RNA: B1 RNA with C27G, U29A, C31G
# DNA 1: CAATCTGAATTCCGGTCTCCC
# DNA 2: TGGTGGCTACGACGGGATT
# B21: UUGCAGA (DNA:RNA)
# RNA: B1 RNA with C27G, U29A, U30G, C31A
# DNA 1: CAATCTGAATTCCGGTCTCCC
# DNA 2: TGGTGGCTACGACGGGATT
# B22: GCGUGCA (DNA:RNA)
# RNA: B4 RNA with G26C, A27G, U31A
# DNA 1: CAATCTGAATTCCGGTCTCCC
# DNA 2: TGGTGGCTACGACGGGATT
# B23: UCUUGCA (DNA:RNA)
# RNA: B4 RNA with G25U, G26C, A27U, U31A
# DNA 1: CAATCTGAATTCCGGTCTCCC
# DNA 2: TGGTGGCTACGACGGGATT
# B24: GUUCAUC (DNA:RNA)
# RNA: B1 RNA with U25G, C27U, U29A
# DNA 1: CAATCTGAATTCCGGTCTCCC
# DNA 2: TGGTGGCTACGACGGGATT
# Biological target: T1, RBFOX1 RRM RbFoxmut (Fox-RRM*) (Homo sapiens, UniProt Q9NWB1 109-208, R118D;E147R;N151S;E152T)
# T1 sequence: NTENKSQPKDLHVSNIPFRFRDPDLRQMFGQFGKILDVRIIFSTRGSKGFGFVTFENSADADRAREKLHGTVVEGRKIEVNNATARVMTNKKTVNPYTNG
# Experiment: EMSA; HiTS-Eq, 1 nM pool, 10 min; buffer printed only for the single-RNA assays: 10 mM Tris pH 7.5, 150 mM NaCl, 3.4 mM EDTA, 0.001% NP-40, 30 C
# Conditions: tags: His6 N-terminal (pET28a); label: 5' 32P
# Outline: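 Relative association constants, normalised to the cognate motif, were derived by comparing read counts of each RNA species with those of the control reaction. The RNA sequenced was the free fraction, separated by 8% native PAGE after a 10 min equilibration in 50 µL of 1 nM 5′-radiolabelled RNA (7 randomized nucleotides) with increasing concentrations of purified wild-type or mutant RbFox RRM.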
row,Binder,binding signal
1,B1,0.0735 KA relative to UGCAUGU
2,B2,0.398 KA relative to UGCAUGU
3,B3,0.325 KA relative to UGCAUGU
4,B4,0.142 KA relative to UGCAUGU
5,B5,0.402 KA relative to UGCAUGU
6,B6,0.21 KA relative to UGCAUGU
7,B7,0.13 KA relative to UGCAUGU
8,B8,0.253 KA relative to UGCAUGU
9,B9,0.136 KA relative to UGCAUGU
10,B10,0.0582 KA relative to UGCAUGU
11,B11,0.0571 KA relative to UGCAUGU
12,B12,0.103 KA relative to UGCAUGU
13,B13,0.566 KA relative to UGCAUGU
14,B14,0.23 KA relative to UGCAUGU
15,B15,0.126 KA relative to UGCAUGU
16,B16,0.432 KA relative to UGCAUGU
17,B17,1.39 KA relative to UGCAUGU
18,B18,0.12 KA relative to UGCAUGU
19,B19,0.153 KA relative to UGCAUGU
20,B20,0.909 KA relative to UGCAUGU
21,B21,0.108 KA relative to UGCAUGU
22,B22,0.225 KA relative to UGCAUGU
23,B23,0.205 KA relative to UGCAUGU
24,B24,0.0631 KA relative to UGCAUGU

# From article PMC9911399, “Two distinct binding modes provide the RNA-binding protein RbFox with extraordinary sequence specificity”
